# Test results as given in PubChem BioAssay (NCI).
# The panel holds about 79,000 compounds, 15% with a hit somewhere; the sample as a whole holds those more often. A number with no mark means an inactive call. Activity calls are given as the source filed them. Rule as the data show it: active = growth inhibition above about 70%; inactive = the rest.
# Experiments:
# [1] = NCI Yeast Anticancer Drug Screen. Data for the rad52 strain (AID 147);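 also: 0% = growth of vehicle-treated control cultures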; details: S. cerevisiae rad52 mutant growth inhibition, hits give high values
# Outline: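 Inhibition of yeast growth, referenced to vehicle controls, was the measured output for a strain with defective DNA damage repair.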
# [2] = NCI Yeast Anticancer Drug Screen. Data for the wt1 strain (AID 149);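 also: 0% = growth of vehicle-treated wt1 cultures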; details: S. cerevisiae wt1 strain (SPY 50644) growth inhibition, hits give high values
# Outline: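 Using yeast strain wt1, compound-induced growth inhibition was determined against vehicle-treated cultures.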
# [3] = NCI Yeast Anticancer Drug Screen. Data for the rad50EPP+ strain (AID 151);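 also: 0% = growth of vehicle-treated control cultures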; details: S. cerevisiae rad50 mutant strain, hits give high values
# Outline: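 Genetically defined yeast (rad50EPP+, DNA damage repair alteration) is grown with compound, and inhibition of growth is expressed relative to vehicle-treated controls.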
# [4] = NCI Yeast Anticancer Drug Screen. Data for the mgt1 strain (AID 153); details: S. cerevisiae mgt1 mutant growth inhibition, hits give high values
# Outline: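 In the mgt1 strain, test compounds were added and growth inhibition was determined relative to vehicle-treated controls.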
# [5] = NCI Yeast Anticancer Drug Screen. Data for the rad50 strain (AID 155);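 also: 0% = growth of vehicle-only cultures of the same strain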; details: S. cerevisiae rad50 strain growth inhibition, hits give high values
# Outline: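 Relative growth inhibition (compound vs vehicle) was measured in yeast with a defined repair-gene alteration.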
# [6] = NCI Yeast Anticancer Drug Screen. Data for the mec2-1 strain (AID 157); details: S. cerevisiae mec2-1 strain, hits give high values
# Outline: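 Each compound was tested on mec2-1 yeast, a strain altered in DNA damage repair or cell cycle control. Growth inhibition is reported relative to vehicle.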
# [7] = NCI Yeast Anticancer Drug Screen. Data for the rad14 strain (AID 159);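 also: 0% = growth of vehicle-treated control cultures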; details: S. cerevisiae rad14 strain growth inhibition, hits give high values
# Outline: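 Screen for anticancer potential: a yeast strain altered in DNA damage repair is grown with compound, and reduced growth is quantified against vehicle controls.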
# [8] = NCI Yeast Anticancer Drug Screen. Data for the sgs1 mgt1 strain (AID 161);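 also: 0% = growth of cultures given vehicle only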; details: S. cerevisiae sgs1 mgt1 strain, hits give high values
# Outline: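 Read-out: growth inhibition vs vehicle controls. Cells: mutant yeast strain deficient in DNA damage repair.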
# [9] = NCI Yeast Anticancer Drug Screen. Data for the CLN2oe strain (AID 163);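 also: 0% = growth of vehicle-only control cultures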; details: S. cerevisiae CLN2oe strain, hits give high values
# Outline: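 First, the altered yeast strain was treated with each compound; second, its growth was measured; finally, inhibition was derived by comparison with vehicle controls.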
# [10] = NCI Yeast Anticancer Drug Screen. Data for the cln2 rad14 strain (AID 165);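 also: 0% = growth equal to vehicle treated cultures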; details: S. cerevisiae cln2 rad14 strain, hits give high values
# Outline: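 Test compounds were added to cln2 rad14 yeast cultures; inhibition of growth was then determined by comparison with vehicle treatment.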
# [11] = NCI Yeast Anticancer Drug Screen. Data for the bub3 strain (AID 167); details: S. cerevisiae bub3 mutant strain, hits give high values
# Outline: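 Screening used yeast with an engineered genetic alteration affecting cell cycle control. Compound-exposed cultures were compared with vehicle cultures, and reduced growth was taken as inhibition.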
# [12] = NCI Yeast Anticancer Drug Screen. Data for the wt2 strain (AID 169);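 also: 0% = growth of vehicle-treated yeast cultures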; details: S. cerevisiae wt2 strain growth inhibition, hits give high values
# Outline: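 The panel's yeast strains carry defined changes in DNA repair or cell cycle genes. Each strain is grown with compound, and growth loss is scored relative to vehicle.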
# [13] = NCI Yeast Anticancer Drug Screen. Data for the mlh1 strain (AID 171);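 also: 0% = growth of vehicle-treated control cultures of the same strain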; details: S. cerevisiae mlh1 strain growth inhibition, hits give high values
# Outline: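 Inhibition values reflect reduced yeast growth in the presence of compound, referenced to vehicle controls, using a strain chosen for its alteration in DNA repair or cell cycle control.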
# [14] = NCI Yeast Anticancer Drug Screen. Data for the sgs1 strain (AID 173);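 also: 0% = growth of vehicle-only control cultures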; details: S. cerevisiae sgs1 mutant, hits give high values
# Outline: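 Vehicle-treated cultures served as reference for growth inhibition of a yeast strain altered in DNA damage repair or cell cycle control after compound exposure.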
# [15] = NCI Yeast Anticancer Drug Screen. Data for the mlh1 rad18 strain (AID 175); details: S. cerevisiae mlh1 rad18 strain growth inhibition, hits give high values
# Outline: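 Inhibition values reflect reduced growth of mutant yeast versus vehicle-treated controls following compound exposure; the mutations affect DNA damage repair.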
# [16] = NCI Yeast Anticancer Drug Screen. Data for the rad18 strain (AID 177); details: S. cerevisiae rad18 mutant growth inhibition, hits give high values
# Outline: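 Steps: expose repair-mutant yeast to compound; measure growth; express as inhibition relative to vehicle control.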
# [17] = at 5.0 µM (retest, dose inferred, filed as 0.5)
# [18] = at 50.0 µM (retest, dose inferred, filed as 5.0)
smiles,measurement,setting,value
CC(=O)/C=C/c1cc([N+](=O)[O-])ccc1O,growth inhibition,[1]; at 1.2 µM,-47%
same,growth inhibition,[1]; at 3.7 µM,-33%
same,growth inhibition,[1]; at 11.0 µM,-9%
same,growth inhibition,[1]; at 33.0 µM,79% (active)
same,growth inhibition,[1]; at 100.0 µM,97% (active)
same,growth inhibition,[2]; at 1.2 µM,-12%
same,growth inhibition,[2]; at 3.7 µM,-33%
same,growth inhibition,[2]; at 11.0 µM,-2%
same,growth inhibition,[2]; at 33.0 µM,66%
same,growth inhibition,[2]; at 100.0 µM,97% (active)
same,growth inhibition,[3]; at 1.2 µM,-27%
same,growth inhibition,[3]; at 3.7 µM,-4%
same,growth inhibition,[3]; at 11.0 µM,30%
same,growth inhibition,[3]; at 33.0 µM,78% (active)
same,growth inhibition,[3]; at 100.0 µM,95% (active)
same,growth inhibition,[4]; at 1.2 µM,-1%
same,growth inhibition,[4]; at 3.7 µM,2%
same,growth inhibition,[4]; at 11.0 µM,-2%
same,growth inhibition,[4]; at 33.0 µM,94% (active)
same,growth inhibition,[4]; at 100.0 µM,97% (active)
same,growth inhibition,[5]; at 1.2 µM,-22%
same,growth inhibition,[5]; at 3.7 µM,-20%
same,growth inhibition,[5]; [17],7%
same,growth inhibition,[5]; at 11.0 µM,-5%
same,growth inhibition,[5]; at 33.0 µM,83% (active)
same,growth inhibition,[5]; [18],85% (active)
same,growth inhibition,[5]; at 50.0 µM,86% (active)
same,growth inhibition,[5]; at 100.0 µM,97% (active)
same,growth inhibition,[6]; at 1.2 µM,-5%
same,growth inhibition,[6]; at 3.7 µM,-25%
same,growth inhibition,[6]; [17],0%
same,growth inhibition,[6]; at 11.0 µM,29%
same,growth inhibition,[6]; at 33.0 µM,96% (active)
same,growth inhibition,[6]; [18],89% (active)
same,growth inhibition,[6]; at 50.0 µM,90.5% (active)
same,growth inhibition,[6]; at 100.0 µM,99% (active)
same,growth inhibition,[7]; at 1.2 µM,-30%
same,growth inhibition,[7]; at 3.7 µM,-22%
same,growth inhibition,[7]; at 11.0 µM,9%
same,growth inhibition,[7]; at 33.0 µM,97% (active)
same,growth inhibition,[7]; at 100.0 µM,98% (active)
same,growth inhibition,[8]; [17],12%
same,growth inhibition,[8]; [18],87% (active)
same,growth inhibition,[8]; at 50.0 µM,88.9% (active)
same,growth inhibition,[9]; at 1.2 µM,-5%
same,growth inhibition,[9]; at 3.7 µM,3%
same,growth inhibition,[9]; at 11.0 µM,23%
same,growth inhibition,[9]; at 33.0 µM,86% (active)
same,growth inhibition,[9]; at 100.0 µM,98% (active)
same,growth inhibition,[10]; [17],36%
same,growth inhibition,[10]; [18],87% (active)
same,growth inhibition,[10]; at 50.0 µM,46.5%
same,growth inhibition,[11]; at 1.2 µM,-28%
same,growth inhibition,[11]; at 3.7 µM,-18%
same,growth inhibition,[11]; [17],21%
same,growth inhibition,[11]; at 11.0 µM,11%
same,growth inhibition,[11]; at 33.0 µM,95% (active)
same,growth inhibition,[11]; [18],92% (active)
same,growth inhibition,[11]; at 50.0 µM,49.7%
same,growth inhibition,[11]; at 100.0 µM,98% (active)
same,growth inhibition,[12]; at 1.2 µM,-31%
same,growth inhibition,[12]; at 3.7 µM,-32%
same,growth inhibition,[12]; at 11.0 µM,-23%
same,growth inhibition,[12]; at 33.0 µM,76% (active)
same,growth inhibition,[12]; at 100.0 µM,98% (active)
same,growth inhibition,[13]; at 1.2 µM,-6%
same,growth inhibition,[13]; at 3.7 µM,3%
same,growth inhibition,[13]; at 11.0 µM,33%
same,growth inhibition,[13]; at 33.0 µM,98% (active)
same,growth inhibition,[13]; at 100.0 µM,99% (active)
same,growth inhibition,[14]; at 1.2 µM,-28%
same,growth inhibition,[14]; at 3.7 µM,-24%
same,growth inhibition,[14]; at 11.0 µM,9%
same,growth inhibition,[14]; at 33.0 µM,94% (active)
same,growth inhibition,[14]; at 100.0 µM,98% (active)
same,growth inhibition,[15]; [17],24%
same,growth inhibition,[15]; [18],97% (active)
same,growth inhibition,[15]; at 50.0 µM,85.1% (active)
same,growth inhibition,[16]; at 1.2 µM,-51%
same,growth inhibition,[16]; at 3.7 µM,-47%
same,growth inhibition,[16]; at 11.0 µM,-23%
same,growth inhibition,[16]; at 33.0 µM,74% (active)
same,growth inhibition,[16]; at 100.0 µM,97% (active)
